{
  "source": "the supplement of paper PMC4466140",
  "experiment_in_all_cases": "SPOT peptide array binding signal intensity (averaged, normalized) (arbitrary units (background-subtracted, floor 0; scale differs between SH3 domains)); higher = stronger binding of the SH3 domain to the peptide",
  "key": {"[1]": {"molecular_target": "AgAbp1", "description": "(§1)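 GST-tagged SH3 domains from S. cerevisiae (Sc), A. gossypii (Ag), C. albicans (Ca) and S. pombe (Sp) were incubated at 10 ug/ml overnight at 4 C on cellulose SPOT membranes carrying 292 synthetic 15-mer peptides mined from the S. cerevisiae proteome (cysteines replaced by serines). Binding was detected with anti-GST antibody, HRP secondary and chemiluminescence, quantified with Genespotter, and reported as normalized spot intensities averaged over biological replicates.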"}, "[2]": {"molecular_target": "AgBbc1", "description": "as §1"}, "[3]": {"molecular_target": "AgBem1-D1", "description": "as §1"}, "[4]": {"molecular_target": "AgBzz1-D1", "description": "as §1"}, "[5]": {"molecular_target": "AgBzz1-D2", "description": "as §1"}, "[6]": {"molecular_target": "AgCyk3", "description": "as §1"}, "[7]": {"molecular_target": "AgFus1", "description": "as §1"}, "[8]": {"molecular_target": "AgHof1", "description": "as §1"}, "[9]": {"molecular_target": "AgHse1", "description": "as §1"}, "[10]": {"molecular_target": "AgLsb1", "description": "as §1"}, "[11]": {"molecular_target": "AgLsb4", "description": "as §1"}, "[12]": {"molecular_target": "AgMyo5", "description": "as §1"}, "[13]": {"molecular_target": "AgNbp2", "description": "as §1"}, "[14]": {"molecular_target": "AgRvs167", "description": "as §1"}, "[15]": {"molecular_target": "AgSho1", "description": "as §1"}, "[16]": {"molecular_target": "AgSla1-D1-D2", "description": "as §1"}, "[17]": {"molecular_target": "AgSla1-D3", "description": "as §1"}, "[18]": {"molecular_target": "CaAbp1-D1", "description": "as §1"}, "[19]": {"molecular_target": "CaAbp1-D2", "description": "as §1"}, "[20]": {"molecular_target": "CaBbc1", "description": "as §1"}, "[21]": {"molecular_target": "CaBem1-D1", "description": "as §1"}, "[22]": {"molecular_target": "CaBzz1-D1", "description": "as §1"}, "[23]": {"molecular_target": "CaBzz1-D2", "description": "as §1"}, "[24]": {"molecular_target": "CaCyk3", "description": "as §1"}, "[25]": {"molecular_target": "CaFus1", "description": "as §1"}, "[26]": {"molecular_target": "CaHof1", "description": "as §1"}, "[27]": {"molecular_target": "CaHse1", "description": "as §1"}, "[28]": {"molecular_target": "CaLsb1", "description": "as §1"}, "[29]": {"molecular_target": "CaLsb4", "description": "as §1"}, "[30]": {"molecular_target": "CaMyo5", "description": "as §1"}, "[31]": {"molecular_target": "CaNbp2", "description": "as §1"}, "[32]": {"molecular_target": "CaRvs167", "description": "as §1"}, "[33]": {"molecular_target": "CaRvs167-3", "description": "as §1"}, "[34]": {"molecular_target": "CaSho1", "description": "as §1"}, "[35]": {"molecular_target": "CaSla1-D1-D2", "description": "as §1"}, "[36]": {"molecular_target": "CaSla1-D3", "description": "as §1"}, "[37]": {"molecular_target": "ScAbp1", "description": "as §1"}, "[38]": {"molecular_target": "ScBbc1", "description": "as §1"}, "[39]": {"molecular_target": "ScBem1-D1", "description": "as §1"}, "[40]": {"molecular_target": "ScBzz1-D1", "description": "as §1"}, "[41]": {"molecular_target": "ScBzz1-D2", "description": "as §1"}, "[42]": {"molecular_target": "ScCyk3", "description": "as §1"}, "[43]": {"molecular_target": "ScFus1", "description": "as §1"}, "[44]": {"molecular_target": "ScHof1", "description": "as §1"}, "[45]": {"molecular_target": "ScHse1", "description": "as §1"}, "[46]": {"molecular_target": "ScLsb1", "description": "as §1"}, "[47]": {"molecular_target": "ScLsb2", "description": "as §1"}, "[48]": {"molecular_target": "ScLsb3", "description": "as §1"}, "[49]": {"molecular_target": "ScLsb4", "description": "as §1"}, "[50]": {"molecular_target": "ScMyo3", "description": "as §1"}, "[51]": {"molecular_target": "ScMyo5", "description": "as §1"}, "[52]": {"molecular_target": "ScNbp2", "description": "as §1"}, "[53]": {"molecular_target": "ScPex13", "description": "as §1"}, "[54]": {"molecular_target": "ScRvs167", "description": "as §1"}, "[55]": {"molecular_target": "ScSho1", "description": "as §1"}, "[56]": {"molecular_target": "ScSla1-D1-D2", "description": "as §1"}, "[57]": {"molecular_target": "ScSla1-D3", "description": "as §1"}, "[58]": {"molecular_target": "SpAbp1-D1", "description": "as §1"}, "[59]": {"molecular_target": "SpBbc1", "description": "as §1"}, "[60]": {"molecular_target": "SpBzz1-D1", "description": "as §1"}},
  "data": [
    {"binder": "TKIRRRPQQPLTDFT", "values": [
      {"measurement": "SPOT peptide array binding signal intensity", "setting": "[1]", "result": 21},
      {"measurement": "SPOT peptide array binding signal intensity", "setting": "[2]", "result": 109},
      {"measurement": "SPOT peptide array binding signal intensity", "setting": "[3]", "result": 32},
      {"measurement": "SPOT peptide array binding signal intensity", "setting": "[4]", "result": 42.5},
      {"measurement": "SPOT peptide array binding signal intensity", "setting": "[5]", "result": 82},
      {"measurement": "SPOT peptide array binding signal intensity", "setting": "[6]", "result": 2},
      {"measurement": "SPOT peptide array binding signal intensity", "setting": "[7]", "result": 150},
      {"measurement": "SPOT peptide array binding signal intensity", "setting": "[8]", "result": 39.8},
      {"measurement": "SPOT peptide array binding signal intensity", "setting": "[9]", "result": 61.5},
      {"measurement": "SPOT peptide array binding signal intensity", "setting": "[10]", "result": 22},
      {"measurement": "SPOT peptide array binding signal intensity", "setting": "[11]", "result": 18},
      {"measurement": "SPOT peptide array binding signal intensity", "setting": "[12]", "result": 0.5},
      {"measurement": "SPOT peptide array binding signal intensity", "setting": "[13]", "result": 6},
      {"measurement": "SPOT peptide array binding signal intensity", "setting": "[14]", "result": 2.33},
      {"measurement": "SPOT peptide array binding signal intensity", "setting": "[15]", "result": 3},
      {"measurement": "SPOT peptide array binding signal intensity", "setting": "[16]", "result": 12.5},
      {"measurement": "SPOT peptide array binding signal intensity", "setting": "[17]", "result": 3.5},
      {"measurement": "SPOT peptide array binding signal intensity", "setting": "[18]", "result": 276},
      {"measurement": "SPOT peptide array binding signal intensity", "setting": "[19]", "result": 158},
      {"measurement": "SPOT peptide array binding signal intensity", "setting": "[20]", "result": 518},
      {"measurement": "SPOT peptide array binding signal intensity", "setting": "[21]", "result": 13},
      {"measurement": "SPOT peptide array binding signal intensity", "setting": "[22]", "result": 137},
      {"measurement": "SPOT peptide array binding signal intensity", "setting": "[23]", "result": 147},
      {"measurement": "SPOT peptide array binding signal intensity", "setting": "[24]", "result": 76},
      {"measurement": "SPOT peptide array binding signal intensity", "setting": "[25]", "result": 338},
      {"measurement": "SPOT peptide array binding signal intensity", "setting": "[26]", "result": 0.25},
      {"measurement": "SPOT peptide array binding signal intensity", "setting": "[27]", "result": 6.5},
      {"measurement": "SPOT peptide array binding signal intensity", "setting": "[28]", "result": "≤ 0"},
      {"measurement": "SPOT peptide array binding signal intensity", "setting": "[29]", "result": 22.5},
      {"measurement": "SPOT peptide array binding signal intensity", "setting": "[30]", "result": 1.5},
      {"measurement": "SPOT peptide array binding signal intensity", "setting": "[31]", "result": 48.5},
      {"measurement": "SPOT peptide array binding signal intensity", "setting": "[32]", "result": 2.67},
      {"measurement": "SPOT peptide array binding signal intensity", "setting": "[33]", "result": 15.5},
      {"measurement": "SPOT peptide array binding signal intensity", "setting": "[34]", "result": 38},
      {"measurement": "SPOT peptide array binding signal intensity", "setting": "[35]", "result": 24},
      {"measurement": "SPOT peptide array binding signal intensity", "setting": "[36]", "result": 0.5},
      {"measurement": "SPOT peptide array binding signal intensity", "setting": "[37]", "result": 25},
      {"measurement": "SPOT peptide array binding signal intensity", "setting": "[38]", "result": 63.5},
      {"measurement": "SPOT peptide array binding signal intensity", "setting": "[39]", "result": 10},
      {"measurement": "SPOT peptide array binding signal intensity", "setting": "[40]", "result": 33},
      {"measurement": "SPOT peptide array binding signal intensity", "setting": "[41]", "result": 18},
      {"measurement": "SPOT peptide array binding signal intensity", "setting": "[42]", "result": 38},
      {"measurement": "SPOT peptide array binding signal intensity", "setting": "[43]", "result": 44},
      {"measurement": "SPOT peptide array binding signal intensity", "setting": "[44]", "result": "≤ 0"},
      {"measurement": "SPOT peptide array binding signal intensity", "setting": "[45]", "result": 281},
      {"measurement": "SPOT peptide array binding signal intensity", "setting": "[46]", "result": 4.75},
      {"measurement": "SPOT peptide array binding signal intensity", "setting": "[47]", "result": 1},
      {"measurement": "SPOT peptide array binding signal intensity", "setting": "[48]", "result": 115},
      {"measurement": "SPOT peptide array binding signal intensity", "setting": "[49]", "result": 15},
      {"measurement": "SPOT peptide array binding signal intensity", "setting": "[50]", "result": 1},
      {"measurement": "SPOT peptide array binding signal intensity", "setting": "[51]", "result": 2},
      {"measurement": "SPOT peptide array binding signal intensity", "setting": "[52]", "result": 93},
      {"measurement": "SPOT peptide array binding signal intensity", "setting": "[53]", "result": 6.75},
      {"measurement": "SPOT peptide array binding signal intensity", "setting": "[54]", "result": 14},
      {"measurement": "SPOT peptide array binding signal intensity", "setting": "[55]", "result": 148},
      {"measurement": "SPOT peptide array binding signal intensity", "setting": "[56]", "result": 240},
      {"measurement": "SPOT peptide array binding signal intensity", "setting": "[57]", "result": 38.5},
      {"measurement": "SPOT peptide array binding signal intensity", "setting": "[58]", "result": 94},
      {"measurement": "SPOT peptide array binding signal intensity", "setting": "[59]", "result": 5.75},
      {"measurement": "SPOT peptide array binding signal intensity", "setting": "[60]", "result": 253}
    ]}
  ]
}
